Records with an inconclusive call do not appear. A number with no mark means an inactive call. Calls of active or inactive are those of the source. Calls come from the whole dose curve; as a rule, active = well fitted inhibition curve with a large enough effect in the signal ratio in the repeat runs (not every such curve was filed as active); inconclusive = weak or mixed curves, or effect the other way; inactive = flat fitted curve, though single readings scatter; the % refers to the signal ratio.
Assay: cAMP Responsive Elements (CRE) small molecule antagonists, cell-based qHTS assay (AID 1963591)
Conditions: CRE-bla HEK293T, beta-lactamase FRET ratio; series mostly up to 92.4 µM; activity change, negative = inhibition: at the top concentration
Text: U.S. Tox21 Program National Center for Advancing Translational Sciences [NCATS] Division of Preclinical Innovation [DPI] U.S. Environmental Protection Agency [EPA] National Institutes of Environmental Health Sciences [NIEHS] National Toxicology Program [NTP] U.S. Food and Drug Administration [FDA] Tox21 Assay Overview: CREB (cyclic-AMP Responsive Element Binding Protein) is a cellular transcription factor. It binds to certain DNA sequences called cAMP Responsive Elements (CRE) and regulates the transcription of the genes. […] This cell line can be used to find agonists/antagonists of the cyclic AMP signaling pathway. The activation of the report gene under culture conditions can be detected by fluorescence intensity. This cell line has been used to screen the Tox21 10K compound library to […].
Tox21 Assay Protocol Summary: CRE-bla Hek 293T cells were suspended in assay medium (DMEM containing 10% dialyzed FBS, 0.1 mM NEAA, 1 mM sodium pyruvate and 25 mM HEPES) and dispensed at 2,000 cells/4 uL /well into 1536-well black wall/clear bottom plates using a Multidrop Combi (ThermoFisher Scientific, Waltham, MA) dispenser. After the assay plates were incubated at 37 C/5% CO2 for 18 hrs, 23 nL of compounds dissolved in DMSO, positive controls or DMSO only was transferred to the assay plate by a pintool workstation (Kalypsys, San Diego, CA), followed by addition of 1 […] uL of 1.25uM NKH477 (0.25 uM as final concentration) in assay medium using a Flying Reagent Dispenser (Aurora Discovery, San Diego, CA). The plates were incubated at 37 C and 5% CO2 for 3 hrs. Then 1 uL of LiveBLAzer B/G FRET substrate (Invitrogen, Carlsbad, CA) was added to each well using Bioraptr Flying Reagent Dispenser (FRD, Aurora Discovery, San Diego, CA). The plates were incubated at room temperature for 2 h.
% is set by controls: 0 for no effect and ±100 for the full control effect; potency is the fitted concentration of half-maximal effect.

**Q.** With CCCCCC(CO)CCC (stereo not given) as the compound, how does the “activity change, negative = inhibition” value read?
**A.** Its value is -2.23%.

**Q.** With CN1C(C(=O)Nc2ccccn2)=C(O)c2sccc2S1(=O)=O as the compound, how does the “activity change, negative = inhibition” value read?
**A.** Its value is 1.78% [at 42.4 µM].

**Q.** For O=C(O)CCSSCCC(=O)O, which “activity change, negative = inhibition” value is on record?
**A.** Its value is -8.8%.

**Q.** Which “activity change, negative = inhibition” value does the source give for CCCCCCCCCCCCCBr here?
**A.** The value was 1.98%.

**Q.** Which “activity change, negative = inhibition” value does the source give for O=C1CCC/C=C\CCCCCCCCCC1 here?
**A.** The value was 6.01%.

**Q.** Which “activity change, negative = inhibition” value does the source give for O=C(O)[C@H](O)c1ccccc1 here?
**A.** The value was 0.358% [at 42.4 µM].

**Q.** With NS(=O)(=O)c1cc2c(cc1Cl)NC(CSCc1ccccc1)=NS2(=O)=O as the compound, how does the “activity change, negative = inhibition” value read?
**A.** The value was -3.02% [at 42.4 µM].

**Q.** Which “activity change, negative = inhibition” value does the source give for CC(C)CCOC(=O)c1ccc(N(C)C)cc1 here?
**A.** Its value is 7.13% [at 42.4 µM].

**Q.** Which “activity change, negative = inhibition” value does the source give for COC(=O)c1cc(Cl)cc(Cl)c1 here?
**A.** The value was -12.4%.

**Q.** With NCCc1cnc[nH]1 as the compound, how does the “activity change, negative = inhibition” value read?
**A.** The value was -2.93% [at 42.4 µM].

**Q.** Which “activity change, negative = inhibition” value does the source give for CCC(C)[O-].CCC(C)[O-].CCOC(=O)/C=C(/C)[O-].[Al+3] here?
**A.** Its value is -3.57%.

**Q.** For CC1(O)CSC(C)(O)CS1 (stereo not given), which “activity change, negative = inhibition” value is on record?
**A.** The value was 0.118%.

**Q.** With O=C(O)c1ccc(S(=O)(=O)O)cc1C(=O)O as the compound, how does the “activity change, negative = inhibition” value read?
**A.** The value was -9.57%.

**Q.** With CCN(CCC#N)c1ccc(N=Nc2c(Cl)cc([N+](=O)[O-])cc2Cl)cc1 as the compound, how does the “activity change, negative = inhibition” value read?
**A.** The value was 15.5%.

**Q.** With C=O as the compound, how does the “activity change, negative = inhibition” value read?
**A.** Its value is -10.7%.

**Q.** Which “activity change, negative = inhibition” value does the source give for COC(=O)C1=C(C)NC(COC(N)=O)=C(C(=O)OC(C)C)C1c1cccc(Cl)c1Cl (stereo not given) here?
**A.** The value was 5.23% [at 42.4 µM].

**Q.** For COC(C)(C)CC(C)=O, which “activity change, negative = inhibition” value is on record?
**A.** The value was -0.969%.

**Q.** Which “activity change, negative = inhibition” value does the source give for NS(=O)(=O)c1ccc(C(=O)O)cc1 here?
**A.** The value was -1.26% [at 42.4 µM].

**Q.** Which “activity change, negative = inhibition” value does the source give for CN1CCN(C2=Nc3cc(Cl)ccc3Nc3ccccc32)CC1 here?
**A.** Its value is -6.31% [at 42.4 µM].

**Q.** For CNCC[C@H](Oc1cccc2ccccc12)c1cccs1, which “activity change, negative = inhibition” value is on record?
**A.** Its value is -19.9% [at 42.4 µM].

**Q.** For O=C(O)c1ccccc1-c1ccc(C(F)(F)F)cc1, which “activity change, negative = inhibition” value is on record?
**A.** The value was -0.963% [at 42.4 µM].

**Q.** Which “activity change, negative = inhibition” value does the source give for CC(CC=O)CCCC(C)(C)O (stereo not given) here?
**A.** Its value is 0.819%.

**Q.** With Nc1nnc(-c2ccc([N+](=O)[O-])o2)o1 as the compound, how does the “activity change, negative = inhibition” value read?
**A.** Its value is -9.49%.

**Q.** For Nc1ccc2ccccc2c1S(=O)(=O)O, which “activity change, negative = inhibition” value is on record?
**A.** Its value is 6.89%.

**Q.** With Cc1ccc(O)c2ncccc12 as the compound, how does the Potency read?
**A.** Its Potency is 13.3 µM (active).

**Q.** For CC(CN)CC(C)(C)CCN (stereo not given), which “activity change, negative = inhibition” value is on record?
**A.** The value was 9.65% [at 240 µM].

**Q.** With CC(C)Cc1ccc(CC(=O)O)cc1 as the compound, how does the “activity change, negative = inhibition” value read?
**A.** The value was 5.42% [at 42.4 µM].

**Q.** Which “activity change, negative = inhibition” value does the source give for CCC(=O)OCCOc1ccccc1 here?
**A.** The value was 0.986%.

**Q.** With CC(COc1ccccc1)NN (stereo not given) as the compound, how does the “activity change, negative = inhibition” value read?
**A.** The value was 9.44% [at 42.4 µM].

**Q.** With CC(C)Cn1cnc2c1c(=O)n(C)c(=O)n2C as the compound, how does the “activity change, negative = inhibition” value read?
**A.** Its value is -2.11% [at 42.4 µM].

**Q.** With COC(=O)Nc1nc2ccc(C(=O)c3ccccc3)cc2[nH]1 as the compound, how does the “activity change, negative = inhibition” value read?
**A.** The value was -0.657% [at 42.4 µM].

**Q.** With COC(=O)[C@@H]1CC2=CC(=O)CC[C@]2(C)[C@@]23O[C@@H]2C[C@@]2(C)[C@@H](CC[C@@]24CCC(=O)O4)[C@H]13 as the compound, how does the “activity change, negative = inhibition” value read?
**A.** The value was -1.64% [at 42.4 µM].

**Q.** For CC(=O)OCC(=O)[C@@]1(O)CC[C@H]2[C@@H]3CCC4=CC(=O)CC[C@]4(C)[C@H]3C(=O)C[C@@]21C, which “activity change, negative = inhibition” value is on record?
**A.** Its value is 6.63% [at 42.4 µM].

**Q.** Which “activity change, negative = inhibition” value does the source give for Cc1cccc(OCC(O)CNC(C)(C)C)c1C (stereo not given) here?
**A.** Its value is -0.498% [at 42.4 µM].

**Q.** Which “activity change, negative = inhibition” value does the source give for CCCCCCCCCCCCCCCBr here?
**A.** The value was 0.0863% [at 42.4 µM].

**Q.** For CN(C)CCOC(c1ccccc1)c1ccc(Br)cc1 (stereo not given), which “activity change, negative = inhibition” value is on record?
**A.** Its value is -0.917% [at 42.4 µM].

**Q.** For CC(=O)c1ccc([N+](=O)[O-])cc1, which “activity change, negative = inhibition” value is on record?
**A.** The value was 8.72%.

**Q.** For O=C(CC(=O)C(F)(F)F)c1ccccc1, which “activity change, negative = inhibition” value is on record?
**A.** The value was 2.2%.

**Q.** For Oc1ccc(C2(c3ccc(O)cc3)CC3CC2C2CCCC32)cc1 (stereo not given), which Potency is on record?
**A.** The Potency was 65.9 µM (active).

**Q.** Which “activity change, negative = inhibition” value does the source give for C[C@@H](O)C(=O)O here?
**A.** Its value is 2.99%.
